For some assays here: Measured potencies and affinities stand elsewhere.

We go through 10 molecules from ChEMBL document CHEMBL3988442, “University of Dundee, Small-Polar-MMV Screening Library” (2021).

What all share (set-up): scale not given: direction of the effect not stated beside the values
Assay [1] deals with Protein translocase subunit SecA (Escherichia coli (strain K12)) (UniProt P10408). The experiment in a line: Assay to Identify E. coli SecA ATPase Inhibitors. In kind it is functional. As to conditions: 30 µM.
For assay [2], the target named is T1, Ubiquitin-activating enzyme e1, putative (Leishmania donovani (strain BPK282A1)) (UniProt E9BSI1).
T1 sequence (whole entry): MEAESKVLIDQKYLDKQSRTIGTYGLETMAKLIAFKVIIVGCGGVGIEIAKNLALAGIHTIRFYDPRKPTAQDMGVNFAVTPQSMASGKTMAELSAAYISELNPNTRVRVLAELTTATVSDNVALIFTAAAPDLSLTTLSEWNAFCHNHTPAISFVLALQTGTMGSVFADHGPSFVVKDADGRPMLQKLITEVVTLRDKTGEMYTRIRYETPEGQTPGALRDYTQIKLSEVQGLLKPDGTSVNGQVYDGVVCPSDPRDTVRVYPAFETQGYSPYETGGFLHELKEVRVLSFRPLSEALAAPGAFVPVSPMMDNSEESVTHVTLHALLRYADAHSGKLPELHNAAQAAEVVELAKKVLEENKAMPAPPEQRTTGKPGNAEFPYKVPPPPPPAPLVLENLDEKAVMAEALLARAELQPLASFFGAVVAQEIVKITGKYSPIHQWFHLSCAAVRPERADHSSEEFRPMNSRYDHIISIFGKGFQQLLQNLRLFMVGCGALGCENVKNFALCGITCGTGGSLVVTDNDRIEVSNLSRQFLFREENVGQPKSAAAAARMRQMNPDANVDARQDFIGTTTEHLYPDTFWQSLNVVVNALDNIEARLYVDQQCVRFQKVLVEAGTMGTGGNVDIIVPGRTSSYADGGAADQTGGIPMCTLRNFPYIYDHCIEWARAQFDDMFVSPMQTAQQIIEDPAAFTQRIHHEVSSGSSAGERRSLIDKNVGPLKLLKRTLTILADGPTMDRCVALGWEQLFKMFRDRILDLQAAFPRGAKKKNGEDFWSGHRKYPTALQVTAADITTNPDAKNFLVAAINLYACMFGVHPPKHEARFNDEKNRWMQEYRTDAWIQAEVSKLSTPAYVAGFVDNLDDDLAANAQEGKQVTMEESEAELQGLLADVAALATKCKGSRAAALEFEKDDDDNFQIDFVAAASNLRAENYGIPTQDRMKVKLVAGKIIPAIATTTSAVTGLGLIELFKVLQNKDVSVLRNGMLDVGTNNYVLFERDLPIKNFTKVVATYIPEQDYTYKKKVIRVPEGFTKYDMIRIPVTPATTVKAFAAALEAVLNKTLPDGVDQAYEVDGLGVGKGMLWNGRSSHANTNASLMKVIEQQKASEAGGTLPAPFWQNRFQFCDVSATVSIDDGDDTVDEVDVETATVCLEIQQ
The experiment in a line: Leishmania donovani Ubiquitin Activating Enzyme (LdE1). As to conditions: 30 µM. In kind it is functional.

The target of assay [3] is AMP-activated protein kinase, AMPK (Homo sapiens) (UniProt P54646+O43741+P54619+Q9UGJ0+Q9Y478+Q13131+Q9UGI9). Put plainly: AMP-dependent Kinase enzyme assay. An in vitro enzyme assay that detects ADP turnover that is directly proportional to AMPK activity. This uses naive AMPK that is activated during the assay with MK-8722. It counts as functional. Conditions: 30 µM.
The target in assay [4] is Sialic acid-binding Ig-like lectin 9 (Homo sapiens) (UniProt Q9Y336). Put plainly: Hs-Siglec9 ALPHAscreen SOP 20170721. As to conditions: 10 µM. (In general: Alpha assays give light when donor and acceptor beads are brought close together.)
In the next assay the test system is Trypanosoma cruzi. Put plainly: Trypanosoma cruzi phosphomannomutase and mannose-1-phosphate guanylyltransferase assay. It counts as functional. Conditions: 10 µM.
In assay [5] the target is T2, Arginase-2, mitochondrial (Homo sapiens) (UniProt P78540).
T2 sequence (whole entry): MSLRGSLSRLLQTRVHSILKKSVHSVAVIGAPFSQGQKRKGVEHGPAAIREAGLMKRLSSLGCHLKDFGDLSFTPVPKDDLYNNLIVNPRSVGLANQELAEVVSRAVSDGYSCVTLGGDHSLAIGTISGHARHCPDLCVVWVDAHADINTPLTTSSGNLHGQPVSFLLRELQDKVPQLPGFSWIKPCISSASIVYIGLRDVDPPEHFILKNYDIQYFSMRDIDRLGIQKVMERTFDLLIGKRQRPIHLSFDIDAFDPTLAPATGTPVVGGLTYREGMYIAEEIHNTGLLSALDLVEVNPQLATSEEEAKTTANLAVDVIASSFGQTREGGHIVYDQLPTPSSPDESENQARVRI
Put plainly: in vitro enzyme assay to detect the production of urea directly proportional to the activity of Arginase II. Also: in the data most compounds retested in dose-response had high values. As to conditions: 33.3 µM. In kind it is functional.

Assay [6] has as its target T3, Proteasome subunit beta (Trypanosoma cruzi) (UniProt O96673).
T3 sequence (whole entry): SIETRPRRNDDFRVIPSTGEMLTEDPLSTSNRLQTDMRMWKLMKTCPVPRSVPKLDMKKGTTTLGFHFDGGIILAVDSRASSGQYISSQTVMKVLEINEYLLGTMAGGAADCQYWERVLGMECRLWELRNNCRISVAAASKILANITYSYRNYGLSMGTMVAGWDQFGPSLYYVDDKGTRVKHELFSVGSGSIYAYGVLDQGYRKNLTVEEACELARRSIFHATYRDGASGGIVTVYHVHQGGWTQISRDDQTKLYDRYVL
Put plainly: Trypanosoma cruzi proteasome chymotrypsin-like activity (TcProtChymo) assay. Also: in the data most compounds retested in dose-response had high values. In kind it is functional. As to conditions: 9.37 µM.

For a further assay, the species on record is Homo sapiens. The experiment in a line: To identify inhibition of the IFN signalling (Jak-Stat) pathway via expression of an eGFP reporter gene under the control of an IFN-stimulated response element (ISRE) containing MxA promoter. In kind it is functional. Conditions: 30 µM. On the technique in general: Reporter assays use an easily measured gene product as a stand-in for the process of interest.

Assay [7] addresses T4, Tyrosyl-tRNA synthetase, putative (Trypanosoma cruzi (strain CL Brener)) (UniProt Q4DSP6).
T4 sequence (whole entry): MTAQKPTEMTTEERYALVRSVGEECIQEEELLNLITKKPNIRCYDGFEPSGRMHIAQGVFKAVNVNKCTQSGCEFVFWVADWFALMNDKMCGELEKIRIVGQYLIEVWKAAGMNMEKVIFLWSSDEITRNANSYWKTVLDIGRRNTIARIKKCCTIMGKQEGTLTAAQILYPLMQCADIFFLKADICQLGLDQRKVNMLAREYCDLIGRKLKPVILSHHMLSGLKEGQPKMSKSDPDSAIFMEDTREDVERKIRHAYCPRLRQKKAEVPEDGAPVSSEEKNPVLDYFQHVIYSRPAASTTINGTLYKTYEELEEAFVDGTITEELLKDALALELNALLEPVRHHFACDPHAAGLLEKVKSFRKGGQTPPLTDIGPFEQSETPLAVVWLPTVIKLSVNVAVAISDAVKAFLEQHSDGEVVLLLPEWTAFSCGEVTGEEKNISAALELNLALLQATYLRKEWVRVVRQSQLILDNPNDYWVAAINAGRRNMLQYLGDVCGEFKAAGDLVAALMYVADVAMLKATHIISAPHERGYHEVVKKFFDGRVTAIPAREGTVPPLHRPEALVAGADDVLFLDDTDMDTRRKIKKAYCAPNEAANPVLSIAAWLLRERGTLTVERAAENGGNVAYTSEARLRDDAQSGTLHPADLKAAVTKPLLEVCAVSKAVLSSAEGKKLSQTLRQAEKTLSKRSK
The experiment in a line: Trypanosoma cruzi tyrosyl tRNA synthetase (TcYRS) _High Tyrosine SOP. Also: in the data most compounds retested in dose-response had high values. Conditions: 30 µM. In kind it is functional.

For assay [8], the target named is T4, Tyrosyl-tRNA synthetase, putative (Trypanosoma cruzi (strain CL Brener)). The experiment in a line: Trypanosoma cruzi tyrosyl tRNA synthetase (TcYRS) SOP. In kind it is functional. Conditions: 30 µM.
Assay [9] concerns the target Chromo domain-containing protein 1 (Saccharomyces cerevisiae (strain ATCC 204508 / S288c) (Baker's yeast)) (UniProt P32657). Put plainly: ScCHD-1 Enzyme Inhibition Assay. Also: in the data most compounds retested in dose-response had high values. It counts as functional. Conditions: 30 µM.

Protein translocase subunit SecA (Escherichia coli (strain K12)), sequence (P10408 whole entry): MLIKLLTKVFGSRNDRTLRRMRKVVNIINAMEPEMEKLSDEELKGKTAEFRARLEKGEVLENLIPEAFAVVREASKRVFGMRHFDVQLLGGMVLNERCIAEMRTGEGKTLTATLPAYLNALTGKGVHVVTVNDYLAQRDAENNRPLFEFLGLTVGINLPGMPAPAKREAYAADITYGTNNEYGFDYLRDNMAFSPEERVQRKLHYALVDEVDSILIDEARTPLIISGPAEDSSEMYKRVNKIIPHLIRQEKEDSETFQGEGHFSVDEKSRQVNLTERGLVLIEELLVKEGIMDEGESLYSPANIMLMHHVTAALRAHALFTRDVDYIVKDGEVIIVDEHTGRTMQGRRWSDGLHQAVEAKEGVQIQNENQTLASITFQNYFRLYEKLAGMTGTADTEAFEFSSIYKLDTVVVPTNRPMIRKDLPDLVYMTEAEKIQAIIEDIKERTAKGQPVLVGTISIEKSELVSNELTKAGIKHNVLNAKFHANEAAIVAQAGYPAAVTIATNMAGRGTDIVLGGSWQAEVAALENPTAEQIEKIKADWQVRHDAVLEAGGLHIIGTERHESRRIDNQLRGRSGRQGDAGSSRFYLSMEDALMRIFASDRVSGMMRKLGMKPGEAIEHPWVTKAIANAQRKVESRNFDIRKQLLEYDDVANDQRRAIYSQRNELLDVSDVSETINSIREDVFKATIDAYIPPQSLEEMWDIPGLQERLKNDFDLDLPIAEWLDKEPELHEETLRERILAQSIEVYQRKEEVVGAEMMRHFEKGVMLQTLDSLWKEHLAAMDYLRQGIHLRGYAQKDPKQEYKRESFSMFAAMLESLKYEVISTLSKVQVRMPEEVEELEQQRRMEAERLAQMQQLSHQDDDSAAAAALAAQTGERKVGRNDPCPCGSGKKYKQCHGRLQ
Chromo domain-containing protein 1 (Saccharomyces cerevisiae (strain ATCC 204508 / S288c) (Baker's yeast)), sequence (P32657 whole entry, the tested form may be a part): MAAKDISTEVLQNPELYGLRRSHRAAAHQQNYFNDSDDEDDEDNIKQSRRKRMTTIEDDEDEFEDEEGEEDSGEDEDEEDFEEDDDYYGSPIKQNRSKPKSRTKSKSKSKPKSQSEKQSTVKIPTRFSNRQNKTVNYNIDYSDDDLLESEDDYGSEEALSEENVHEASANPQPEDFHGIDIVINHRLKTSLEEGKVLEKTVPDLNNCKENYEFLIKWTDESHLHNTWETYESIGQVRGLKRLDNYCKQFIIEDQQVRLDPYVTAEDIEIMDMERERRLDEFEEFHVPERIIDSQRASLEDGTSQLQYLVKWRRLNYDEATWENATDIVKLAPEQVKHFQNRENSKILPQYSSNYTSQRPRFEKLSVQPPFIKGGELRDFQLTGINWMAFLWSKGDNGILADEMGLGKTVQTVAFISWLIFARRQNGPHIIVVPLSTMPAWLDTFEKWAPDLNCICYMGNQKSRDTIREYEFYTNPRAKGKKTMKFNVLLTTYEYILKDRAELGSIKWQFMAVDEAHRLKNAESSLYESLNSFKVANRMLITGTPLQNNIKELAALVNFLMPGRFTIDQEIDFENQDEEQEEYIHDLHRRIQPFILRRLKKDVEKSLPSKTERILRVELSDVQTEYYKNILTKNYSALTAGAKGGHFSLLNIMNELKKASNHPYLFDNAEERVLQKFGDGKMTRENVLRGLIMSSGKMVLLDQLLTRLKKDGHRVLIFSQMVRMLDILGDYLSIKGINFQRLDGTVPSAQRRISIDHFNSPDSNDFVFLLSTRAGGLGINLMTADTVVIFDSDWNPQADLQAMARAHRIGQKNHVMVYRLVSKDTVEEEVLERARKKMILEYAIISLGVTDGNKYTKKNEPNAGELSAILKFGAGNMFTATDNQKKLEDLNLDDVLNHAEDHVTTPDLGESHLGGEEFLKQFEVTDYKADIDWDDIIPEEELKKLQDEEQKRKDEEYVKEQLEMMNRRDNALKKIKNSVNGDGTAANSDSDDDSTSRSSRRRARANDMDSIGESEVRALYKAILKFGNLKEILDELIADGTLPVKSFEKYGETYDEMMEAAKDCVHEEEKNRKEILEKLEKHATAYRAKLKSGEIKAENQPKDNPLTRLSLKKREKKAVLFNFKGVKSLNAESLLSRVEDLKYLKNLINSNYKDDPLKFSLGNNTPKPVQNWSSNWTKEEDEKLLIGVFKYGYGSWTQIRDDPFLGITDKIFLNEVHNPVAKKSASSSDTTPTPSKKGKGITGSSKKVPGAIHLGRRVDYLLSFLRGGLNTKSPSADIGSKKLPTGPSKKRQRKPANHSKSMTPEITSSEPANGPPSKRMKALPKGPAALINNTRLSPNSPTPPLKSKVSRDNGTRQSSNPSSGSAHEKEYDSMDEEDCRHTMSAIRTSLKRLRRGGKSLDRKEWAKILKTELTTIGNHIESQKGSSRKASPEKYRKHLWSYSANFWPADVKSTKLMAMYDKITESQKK
Sialic acid-binding Ig-like lectin 9 (Homo sapiens), sequence (Q9Y336 whole entry): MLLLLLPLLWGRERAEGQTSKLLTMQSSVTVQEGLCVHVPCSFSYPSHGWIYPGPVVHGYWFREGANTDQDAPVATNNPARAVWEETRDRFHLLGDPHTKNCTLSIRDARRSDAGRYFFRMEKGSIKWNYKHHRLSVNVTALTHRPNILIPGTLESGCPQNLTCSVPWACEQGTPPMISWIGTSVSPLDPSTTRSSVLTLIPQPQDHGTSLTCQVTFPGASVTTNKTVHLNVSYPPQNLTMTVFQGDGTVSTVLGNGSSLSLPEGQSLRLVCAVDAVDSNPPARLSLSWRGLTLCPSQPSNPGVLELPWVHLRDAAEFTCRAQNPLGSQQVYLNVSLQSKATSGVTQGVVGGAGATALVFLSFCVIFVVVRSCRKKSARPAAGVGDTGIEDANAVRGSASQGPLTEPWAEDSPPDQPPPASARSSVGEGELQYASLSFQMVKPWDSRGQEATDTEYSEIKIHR

On to `COc1ccc(OC)c(CCNC(=O)NC(C)Cn2ccnc2)c1` (stereo not given), for which the Percent Effect in assay [1] was -2.99%; in assay [2], 10.5%; in assay [3], -9.22%; in assay [4], -3.09%; with Trypanosoma cruzi, -9.77%; in assay [5], -6.13%. Besides, the Percent Effect in [6] is 5.35%; in the assay filed under Homo sapiens, 34.6%; in assay [7], -1.47%; in assay [8], 4.88%; in [9], -5.83%.
As to `COC(=O)CCC(=O)N1CCc2[nH]nc(-c3ccc(F)c(F)c3)c2C1`, the Percent Effect in assay [1] is -3.6%; in assay [2], 0%; in assay [3] it was 8.72%; in assay [4], -7.28%; with Trypanosoma cruzi it was -3.81%; in assay [5] it was 1.24%. The Percent Effect is -3.35% in assay [6]; 9.05% in the assay filed under Homo sapiens; 2.15% in [7]; 8.64% in assay [8]; -0.244% in assay [9].
On to `O=C1CCC2(CCCN(c3ncc(F)cn3)CC2)N1CC1CC1` (stereo not given), for which the Percent Effect was -4% in assay [1]; 7.79% in assay [2]; 3.94% in assay [3]; 5.12% in assay [4]; 1.08% in the assay on Trypanosoma cruzi; 5.81% in assay [5]. In addition, the Percent Effect in assay [6] was 12.7%; in the assay listed under Homo sapiens it was 14.5%; in assay [7], 6.35%; in assay [8], 16.7%; in assay [9] it was -4.57%.
Turning to `Nc1nccc(N2CCC(Cc3ccccc3Cl)(C(=O)O)CC2)n1`, the Percent Effect in assay [1] is -1.91%; in assay [2] it was 16.2%; in assay [3] it was -3.46%; in assay [4], 22.5%; in the assay with Trypanosoma cruzi it was 6.56%; in assay [5] it was 9.52%. The Percent Effect in assay [6] is 18.1%; in the assay listed under Homo sapiens, -0.891%; in assay [7], 5.82%; in assay [8], 21.9%; in [9], -7.9%.
Regarding `CCS(=O)(=O)N1CCC[C@]2(C(=O)N(C)C)CN(c3ncccn3)C[C@@H]2C1`, the Percent Effect was 2.18% in assay [1]; 10.7% in assay [2]; 3.9% in assay [3]; 3.64% in [4]; 0.193% in the assay with Trypanosoma cruzi; -53.9% in [5]. Further, the Percent Effect was 7.52% in [6]; -10.8% in the assay filed under Homo sapiens; 3.12% in assay [7]; 22.5% in [8]; -10.2% in assay [9].
Regarding `CCNc1cc2c(nn1)CCN(C(=O)Cc1c(C)noc1C)C2`, the Percent Effect in assay [1] was -9.15%; in assay [2], 7.89%; in assay [3] it was 9.72%; in assay [4], 1.08%; in the assay with Trypanosoma cruzi it was -5.51%; in assay [5], 0.719%. In addition, the Percent Effect in assay [6] came to 3.47%; in the assay filed under Homo sapiens it was 6.32%; in [7], 0.493%; in assay [8], 1.24%; in assay [9], 3.07%.
Regarding `CC(C)c1ccc(C(O)Cn2c(=O)c(C#N)cn(C3CC3)c2=O)cc1` (stereo not given), the Percent Effect in [1] is -0.117%; in [2] it was -2.63%; in [3] it was 7.18%; in assay [4] it was 0.134%; in the assay on Trypanosoma cruzi, -6.39%; in assay [5], 4.21%. Further, the Percent Effect is 0.334% in [6]; 1.74% in the assay filed under Homo sapiens; -1.47% in assay [7]; -2.44% in assay [8]; -2.6% in [9].
`CCc1nnc2n1CCN(C(=O)c1cc3ccc(F)cc3nc1C)C2`: the Percent Effect in assay [1] is -5.47%; in [2], 15.6%; in assay [3], 4.64%; in assay [4], 3.18%; with Trypanosoma cruzi, 1.12%; in assay [5] it was -3.92%. Also, the Percent Effect was 6.59% in [6]; -1.03% in the assay filed under Homo sapiens; 11.7% in [7]; 21.9% in assay [8]; -6.09% in [9].
On to `CCC(=O)N1CCN(C(=O)CCn2cccn2)CC1`, for which the Percent Effect is -1.61% in assay [1]; 24.3% in assay [2]; -7.17% in [3]; 0.998% in assay [4]; 6.96% in the assay on Trypanosoma cruzi; 0.554% in assay [5]. The Percent Effect was 8.62% in [6]; 5.89% in the assay listed under Homo sapiens; 6.93% in [7]; 25.6% in assay [8]; -6.76% in assay [9].
On to `CN(C)CCO[C@@H]1CC[C@H]2[C@H]1OCCN2C(=O)CCc1ccccc1`, for which the Percent Effect is -1.21% in [1]; 2.67% in [2]; -7.4% in assay [3]; -1.11% in assay [4]; -2.7% with Trypanosoma cruzi; -57.5% in [5]. Further, the Percent Effect was 0.171% in assay [6]; -1.39% in the assay filed under Homo sapiens; 0% in assay [7]; 2.5% in [8]; -6.72% in [9].
